Measurements published in PubChem BioAssay AID1159580 (chemical genetic matrix, 2015).
The whole screen tested about 5,500 compounds, of which about 2,000 (36%) were called active. Another 18% or so got no clear call; they are omitted. This is one part of the list. A number with no mark means an inactive call. Cut-off read from the data, not from the text of the source: active = normalized growth mostly below about 0.91 (no sharp cut-off); inconclusive = no clear call, values can overlap the other calls; inactive = mostly above about 0.92.

Assay: chemical genetic growth profiling, strain panel (AID 1159580);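 note: tested at 20 µM; growth read once vehicle control cultures reached saturation at 30 °C; 1 = growth at the plate median or of vehicle wells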
Conditions: growth OD

With `O=c1cc(-c2cc(O)c(O)c(O)c2)oc2cc(O)cc(O)c12` the normalized growth (S. cerevisiae deletion strains, locus YJR075W, strain HOC1, stronger effect = lower value) was 1.02, the normalized growth (S. cerevisiae deletion strains, locus YKL009W, strain mrt4, stronger effect = lower value) was 0.99 and the normalized growth (S. cerevisiae deletion strains, locus YKL068W, stronger effect = lower value) was 0.962. It also gave a normalized growth (S. cerevisiae deletion strains, locus YKL085W, strain MDH1 (second series), stronger effect = lower value) of 0.996, a normalized growth (S. cerevisiae deletion strains, locus YKL085W, strain MDH1, stronger effect = lower value) of 0.996 and a normalized growth (S. cerevisiae deletion strains, locus YKL160W, strain elf1, stronger effect = lower value) of 0.934. For the same compound, the normalized growth (S. cerevisiae deletion strains, locus YKL190W, strain CNB1, stronger effect = lower value) was 0.992, the normalized growth (S. cerevisiae deletion strains, locus YKR001C, strain vps1, stronger effect = lower value) was 0.986 and the normalized growth (S. cerevisiae deletion strains, locus YKR026C, strain gcn3, stronger effect = lower value) was 1.01. It also gave a normalized growth (S. cerevisiae deletion strains, locus YKR091W, strain srl3, stronger effect = lower value) of 1.01, a normalized growth (S. cerevisiae deletion strains, locus YLL001W, strain dnm1, stronger effect = lower value) of 0.961 and a normalized growth (S. cerevisiae deletion strains, locus YLL026W, stronger effect = lower value) of 1.01. The normalized growth (S. cerevisiae deletion strains, locus YLL041C, strain sdh2, stronger effect = lower value) was 1, the normalized growth (S. cerevisiae deletion strains, locus YLR027C, strain aat2, stronger effect = lower value) was 0.974 and the normalized growth (S. cerevisiae deletion strains, locus YLR039C, strain RIC1, stronger effect = lower value) was 0.966. The normalized growth (S. cerevisiae deletion strains, locus YLR058C, strain SHM2, stronger effect = lower value) was 0.999, the normalized growth (S. cerevisiae deletion strains, locus YLR102C, strain apc9, stronger effect = lower value) was 0.995 and the normalized growth (S. cerevisiae deletion strains, locus YLR113W, strain HOG1, stronger effect = lower value) was 0.998. For the same compound, the normalized growth (S. cerevisiae deletion strains, locus YLR221C, strain rsa3, stronger effect = lower value) was 0.928, the normalized growth (S. cerevisiae deletion strains, locus YLR258W, strain gsy2, stronger effect = lower value) was 0.967 and the normalized growth (S. cerevisiae deletion strains, locus YLR262C, strain YPT6 (second series), stronger effect = lower value) was 0.905. The normalized growth (S. cerevisiae deletion strains, locus YLR262C, strain YPT6, stronger effect = lower value) was 1.05, the normalized growth (S. cerevisiae deletion strains, locus YLR268W, strain sec22, stronger effect = lower value) was 0.976 and the normalized growth (S. cerevisiae deletion strains, locus YLR320W, strain mms22, stronger effect = lower value) was 0.897. The normalized growth (S. cerevisiae deletion strains, locus YLR330W, strain CHS5, stronger effect = lower value) was 0.994, the normalized growth (S. cerevisiae deletion strains, locus YLR342W, strain FKS1 (second series), stronger effect = lower value) was 0.986 and the normalized growth (S. cerevisiae deletion strains, locus YLR342W, strain FKS1, stronger effect = lower value) was 0.964. The normalized growth (S. cerevisiae deletion strains, locus YLR357W, strain rsc2, stronger effect = lower value) was 0.856, the normalized growth (S. cerevisiae deletion strains, locus YLR370C, strain arc18, stronger effect = lower value) was 0.924 and the normalized growth (S. cerevisiae deletion strains, locus YLR371W, strain rom2, stronger effect = lower value) was 0.985. It also gave a normalized growth (S. cerevisiae deletion strains, locus YLR384C, strain iki3, stronger effect = lower value) of 0.993, a normalized growth (S. cerevisiae deletion strains, locus YLR418C, strain cdc73, stronger effect = lower value) of 1.02 and a normalized growth (S. cerevisiae deletion strains, locus YML016C, strain PPZ1, stronger effect = lower value) of 0.994. For the same compound, the normalized growth (S. cerevisiae deletion strains, locus YML032C, strain rad52, stronger effect = lower value) was 0.999, the normalized growth (S. cerevisiae deletion strains, locus YML120C, strain ndi1, stronger effect = lower value) was 0.948 and the normalized growth (S. cerevisiae deletion strains, locus YML124C, strain tub3, stronger effect = lower value) was 0.998. The normalized growth (S. cerevisiae deletion strains, locus YMR058W, strain fet3, stronger effect = lower value) was 0.941, the normalized growth (S. cerevisiae deletion strains, locus YMR078C, strain ctf18, stronger effect = lower value) was 0.998 and the normalized growth (S. cerevisiae deletion strains, locus YMR125W, strain sto1, stronger effect = lower value) was 1.03. The normalized growth (S. cerevisiae deletion strains, locus YMR129W, stronger effect = lower value) was 1.01, the normalized growth (S. cerevisiae deletion strains, locus YMR205C, strain PFK2, stronger effect = lower value) was 0.961 and the normalized growth (S. cerevisiae deletion strains, locus YMR223W, strain ubp8, stronger effect = lower value) was 0.964. For the same compound, the normalized growth (S. cerevisiae deletion strains, locus YMR231W, strain pep5, stronger effect = lower value) was 1, the normalized growth (S. cerevisiae deletion strains, locus YMR263W, strain SAP30, stronger effect = lower value) was 0.999 and the normalized growth (S. cerevisiae deletion strains, locus YMR307W, strain GAS1, stronger effect = lower value) was 1.09. For the same compound, the normalized growth (S. cerevisiae deletion strains, locus YNL067W, strain RPL9B, stronger effect = lower value) was 1.01, the normalized growth (S. cerevisiae deletion strains, locus YNL071W, strain lat1, stronger effect = lower value) was 0.979 and the normalized growth (S. cerevisiae deletion strains, locus YNL128W, strain TEP1, stronger effect = lower value) was 0.953. The normalized growth (S. cerevisiae deletion strains, locus YNL183C, strain NPR1, stronger effect = lower value) was 0.966, the normalized growth (S. cerevisiae deletion strains, locus YNL209W, strain ssb2, stronger effect = lower value) was 0.875 (active) and the normalized growth (S. cerevisiae deletion strains, locus YNL233W, strain BNI4, stronger effect = lower value) was 1.01. It also gave a normalized growth (S. cerevisiae deletion strains, locus YNL248C, strain rpa49, stronger effect = lower value) of 1.02, a normalized growth (S. cerevisiae deletion strains, locus YNL250W, strain rad50, stronger effect = lower value) of 0.966 and a normalized growth (S. cerevisiae deletion strains, locus YNL271C, strain bni1, stronger effect = lower value) of 0.978. For the same compound, the normalized growth (S. cerevisiae deletion strains, locus YNL298W, strain CLA4, stronger effect = lower value) was 0.985, the normalized growth (S. cerevisiae deletion strains, locus YNL307C, strain MCK1, stronger effect = lower value) was 1.01 and the normalized growth (S. cerevisiae deletion strains, locus YNL322C, strain KRE1 (second series), stronger effect = lower value) was 0.991. The normalized growth (S. cerevisiae deletion strains, locus YNR049C, strain mso1, stronger effect = lower value) was 1.01, the normalized growth (S. cerevisiae deletion strains, locus YNR052C, strain pop2, stronger effect = lower value) was 0.999 and the normalized growth (S. cerevisiae deletion strains, locus YOL006C, strain TOP1, stronger effect = lower value) was 1.08. For the same compound, the normalized growth (S. cerevisiae deletion strains, locus YOL012C, strain htz1) was 0.547, the normalized growth (S. cerevisiae deletion strains, locus YOL147C, strain pex11, stronger effect = lower value) was 1.01 and the normalized growth (S. cerevisiae deletion strains, locus YOR001W, strain rrp6, stronger effect = lower value) was 0.987. For the same compound, the normalized growth (S. cerevisiae deletion strains, locus YOR061W, strain CKA2, stronger effect = lower value) was 0.997, the normalized growth (S. cerevisiae deletion strains, locus YOR069W, strain VPS5, stronger effect = lower value) was 1 and the normalized growth (S. cerevisiae deletion strains, locus YOR070C, strain gyp1, stronger effect = lower value) was 0.962. The normalized growth (S. cerevisiae deletion strains, locus YOR080W, strain dia2, stronger effect = lower value) was 0.993, the normalized growth (S. cerevisiae deletion strains, locus YOR083W, strain WHI5, stronger effect = lower value) was 0.916 and the normalized growth (S. cerevisiae deletion strains, locus YOR106W, strain vam3, stronger effect = lower value) was 0.926. It also gave a normalized growth (S. cerevisiae deletion strains, locus YOR136W, strain idh2, stronger effect = lower value) of 0.995, a normalized growth (S. cerevisiae deletion strains, locus YOR144C, strain elg1, stronger effect = lower value) of 1.01 and a normalized growth (S. cerevisiae deletion strains, locus YOR184W, strain ser1, stronger effect = lower value) of 1.01. It also gave a normalized growth (S. cerevisiae deletion strains, locus YOR231W, strain MKK1, stronger effect = lower value) of 1.04, a normalized growth (S. cerevisiae deletion strains, locus YOR265W, strain rbl2, stronger effect = lower value) of 0.99 and a normalized growth (S. cerevisiae deletion strains, locus YOR270C, strain vph1, stronger effect = lower value) of 0.888. For the same compound, the normalized growth (S. cerevisiae deletion strains, locus YOR290C, strain snf2, stronger effect = lower value) was 0.942, the normalized growth (S. cerevisiae deletion strains, locus YOR316C, strain cot1, stronger effect = lower value) was 0.987 and the normalized growth (S. cerevisiae deletion strains, locus YPL051W, strain arl3, stronger effect = lower value) was 0.931. The normalized growth (S. cerevisiae deletion strains, locus YPL055C, strain LGE1, stronger effect = lower value) was 1.03, the normalized growth (S. cerevisiae deletion strains, locus YPL078C, strain atp4, stronger effect = lower value) was 0.98 and the normalized growth (S. cerevisiae deletion strains, locus YPL106C, strain sse1, stronger effect = lower value) was 0.929. For the same compound, the normalized growth (S. cerevisiae deletion strains, locus YPL240C, strain hsp82, stronger effect = lower value) was 1.01, the normalized growth (S. cerevisiae deletion strains, locus YPL256C, strain CLN2, stronger effect = lower value) was 1.06 and the normalized growth (S. cerevisiae deletion strains, locus YPR119W, strain clb2, stronger effect = lower value) was 1.01. For the same compound, the normalized growth (S. cerevisiae deletion strains, locus YPR141C, strain kar3, stronger effect = lower value) was 0.971, the normalized growth (S. cerevisiae deletion strains, locus YPR163C, strain tif3, stronger effect = lower value) was 0.988 and the normalized growth (S. cerevisiae deletion strains, locus YPR167C, strain met16, stronger effect = lower value) was 1.01. The normalized growth (S. cerevisiae deletion strains, strain wtn01, stronger effect = lower value) was 1 and the normalized growth (S. cerevisiae strains, strain wild type, stronger effect = lower value) was 0.996.
